According to PubChem BioAssay (NCI):
About 83,000 compounds went through this panel and 20% of them were active in at least one assay; those are over-represented in the sample as a whole.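 Testing used 96-well plates and a 48-hour single-concentration exposure. Example: -40 means 40% of the starting cells died.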 Calls of active or inactive are those of the source. How the source made its calls: active means growth percent below 10; inactive means the rest.

Key:
Test in all cases: NCI-60 one-dose screen, 48 h (100 = growth as untreated, 0 = no growth, -100 = all killed)
[1] = system: DU-145 prostate; details: 10 µM unless noted
[2] = system: K-562 leukemia; details: 10 µM unless noted
[3] = system: MALME-3M melanoma; details: 10 µM unless noted
[4] = system: MDA-MB-231 breast; details: 10 µM unless noted
[5] = system: RXF 393 renal; details: 10 µM unless noted
[6] = system: SF-268 CNS; details: 10 µM unless noted
[7] = system: SF-295 CNS; details: 10 µM unless noted
[8] = system: SF-539 CNS; details: 10 µM unless noted
[9] = system: UACC-257 melanoma; details: 10 µM unless noted
[10] = system: M14 melanoma; details: 10 µM unless noted
[11] = system: HT29 colon; details: 10 µM unless noted
[12] = system: SNB-75 CNS; details: 10 µM unless noted
[13] = system: SNB-19 CNS; details: 10 µM unless noted
[14] = system: U251 CNS; details: 10 µM unless noted
[15] = system: PC-3 prostate; details: 10 µM unless noted
[16] = system: SK-MEL-5 melanoma; details: 10 µM unless noted
[17] = system: UACC-62 melanoma; details: 10 µM unless noted
[18] = system: LOX IMVI melanoma; details: 10 µM
[19] = system: SK-MEL-28 melanoma; details: 10 µM unless noted
[20] = system: HCT-15 colon; details: 10 µM unless noted

SMILES: O=[N+]([O-])/C(=C/c1ccccc1)c1ccccc1
- growth [1]: 106% (inactive)
- growth [2]: 98.3% (inactive)
- growth [3]: 98.7% (inactive)
- growth [4]: 112% (inactive)
- growth [5]: 97.1% (inactive)
- growth [6]: 106% (inactive)
- growth [7]: 98.9% (inactive)
- growth [8]: 96% (inactive)
- growth [9]: 103% (inactive)
- growth [10]: 101% (inactive)
- growth [11]: 99% (inactive)
- growth [12]: 106% (inactive)
- growth [13]: 110% (inactive)
- growth [14]: 97.4% (inactive)
- growth [15]: 100% (inactive)
- growth [16]: 103% (inactive)
- growth [17]: 108% (inactive)
- growth [18]: 96.3% (inactive)
- growth [19]: 100% (inactive)

SMILES: Cn1c(-c2ccccc2)c(/C=C/C2=[N+](C)c3ccccc3C2(C)C)c2ccccc21
- growth [1]: 20.2% (inactive)
- growth [2]: 6.23% (active)
- growth [3]: -6.21% (active)
- growth [4]: 15.6% (inactive)
- growth [5]: 35.2% (inactive)
- growth [6]: 18% (inactive)
- growth [7]: 11.8% (inactive)
- growth [8]: 11.9% (inactive)
- growth [9]: -51.5% (active)
- growth [20]: 38.9% (inactive)
- growth [11]: 0.701% (active)
- growth [12]: 20.6% (inactive)
- growth [13]: 18.5% (inactive)
- growth [14]: 8.73% (active)
- growth [15]: 8.69% (active)
- growth [16]: -98.4% (active)
- growth [17]: -3.73% (active)
- growth [18]: 14.8% (inactive)
- growth [19]: 22.5% (inactive)

SMILES: Cc1ccccc1N=C(N)Nc1ccccc1C (tested in a mixture with another compound)
- growth [1]: 84.3% (inactive)
- growth [2]: 85.8% (inactive)
- growth [3]: 102% (inactive)
- growth [4]: 68.5% (inactive)
- growth [5]: 94.7% (inactive)
- growth [6]: 72.2% (inactive)
- growth [7]: 104% (inactive)
- growth [8]: 72.4% (inactive)
- growth [9]: 97.5% (inactive)
- growth [20]: 66.5% (inactive)
- growth [11]: 97.3% (inactive)
- growth [12]: 99.5% (inactive)
- growth [14]: 84% (inactive)
- growth [15]: 70.7% (inactive)
- growth [16]: 73.1% (inactive)
- growth [17]: 90.5% (inactive)
- growth [18]: 93% (inactive)
- growth [19]: 105% (inactive)

SMILES: CCCCCCCCc1cc(Cl)c(O)c(Cl)c1
- growth [1]: 103% (inactive)
- growth [2]: 104% (inactive)
- growth [3]: 100% (inactive)
- growth [4]: 103% (inactive)
- growth [5]: 113% (inactive)
- growth [6]: 98.5% (inactive)
- growth [7]: 113% (inactive)
- growth [8]: 99.5% (inactive)
- growth [9]: 104% (inactive)
- growth [10]: 107% (inactive)
- growth [12]: 98.4% (inactive)
- growth [14]: 101% (inactive)
- growth [15]: 89.9% (inactive)
- growth [16]: 108% (inactive)
- growth [17]: 99.5% (inactive)
- growth [18]: 95.6% (inactive)
- growth [19]: 112% (inactive)

SMILES: COc1cccc2c1C(=O)c1c(O)c3c(c(O)c1C2=O)C[C@@](O)(C(=O)CO)C[C@@H]3OC1CC(OC(C)=O)C(OC(C)=O)C(C)O1 (some centres undefined)
- growth [1]: -50.9% (active)
- growth [2]: -34.2% (active)
- growth [3]: -83% (active)
- growth [4]: 9.19% (active)
- growth [5]: -31.3% (active)
- growth [6]: -22.3% (active)
- growth [7]: -30.2% (active)
- growth [8]: -34.4% (active)
- growth [9]: -27.7% (active)
- growth [10]: -12.5% (active)
- growth [11]: -59% (active)
- growth [12]: -30.9% (active)
- growth [13]: -8.8% (active)
- growth [15]: 5.51% (active)
- growth [16]: -100% (active)
- growth [17]: -87.8% (active)
- growth [18]: -75.4% (active)
- growth [19]: -8.16% (active)

SMILES: CCC(C)(O)Cc1ccc(Cl)cc1 (centres undefined)
- growth [1]: 114% (inactive)
- growth [2]: 99.3% (inactive)
- growth [3]: 110% (inactive)
- growth [4]: 95.7% (inactive)
- growth [5]: 101% (inactive)
- growth [6]: 106% (inactive)
- growth [7]: 94.6% (inactive)
- growth [8]: 104% (inactive)
- growth [9]: 108% (inactive)
- growth [10]: 101% (inactive)
- growth [11]: 103% (inactive)
- growth [12]: 88.2% (inactive)
- growth [13]: 102% (inactive)
- growth [14]: 101% (inactive)
- growth [15]: 94.5% (inactive)
- growth [16]: 91.6% (inactive)
- growth [17]: 101% (inactive)
- growth [18]: 103% (inactive)
- growth [19]: 112% (inactive)

SMILES: CCSc1nc2ccccc2o1
- growth [1]: 111% (inactive)
- growth [2]: 100% (inactive)
- growth [3]: 118% (inactive)
- growth [4]: 112% (inactive)
- growth [5]: 110% (inactive)
- growth [6]: 96.1% (inactive)
- growth [7]: 113% (inactive)
- growth [8]: 96.3% (inactive)
- growth [9]: 106% (inactive)
- growth [10]: 109% (inactive)
- growth [11]: 113% (inactive)
- growth [12]: 88.2% (inactive)
- growth [13]: 99.9% (inactive)
- growth [14]: 101% (inactive)
- growth [15]: 92.3% (inactive)
- growth [16]: 108% (inactive)
- growth [17]: 102% (inactive)
- growth [18]: 103% (inactive)
- growth [19]: 113% (inactive)
